Hits are enriched below; roughly 4.1% of the tested compounds scored in any of these assays.
PglD DTNB: inhibitors of Campylobacter jejuni PglD acetyltransferase. purified PglD enzyme, DTNB colorimetric CoA detection. inhibition, % at 12.5 µM. 360,000 tested, 0.098% active. AID 602405; in the data active = inhibition above about 16%, passing the limit was not always enough
NSD2 HMT inh: NSD2 (human) methyltransferase inhibition; O96028; NSD2 peptide methylation, AlphaScreen, 120 min; inhibition, % at 12.5 µM; 310,000 tested, 0.54% active; in the data active = inhibition above about 50%
Casp6 inh: inhibitors of human caspase-6 | P55212 | purified caspase-6, Z-VEID-R110 cleavage fluorescence | inhibition, % at 12.5 µM | 350,000 tested, 0.53% active | AID 686996;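 active = mean inhibition across replicates at least about 35%, with every replicate also reaching that limit, limit read from the data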;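 note: 0% = median of neutral control wells and 100% = no fluorescence left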
CFTR F508del cor: CFTR F508del correction in bronchial cells; 350,000 tested, 0.36% active; CFBE cells, YFP halide quenching; stimulated with forskolin plus potentiator P3; % fluorescence drop versus neutral controls; AID 720511; activity (quench increase), % at 7.58 µM;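 active = mean added fluorescence quench of at least 8% versus neutral control, with both replicates also reaching 8%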;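 note: cells transiently co-express mutant CFTR-F508del with the halide-sensitive YFP; corrector assay measuring rescue of mutant channel to the surface after 24 h compound exposure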
HIV Env fusion: inhibitors of HIV Env-mediated cell fusion; HeLa-JRFL Env/CEM21 cell fusion, luciferase; 360,000 tested, 1.1% active; AID 651610; inhibition, % at 12.3 µM;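 active = mean replicate inhibition score of at least 50 and every replicate individually at or above 50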;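 note: 0% = plate neutral controls and 100% = maraviroc near 300 nM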
ALR H2O2 inh: human ALR oxidase inhibition via reduced H2O2 | purified ALR, DTT oxidation, H2O2 HRP-luminol luminescence | inhibition, % (no concentration beside the values) | 290,000 tested, 3.8% active;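 active = mean replicate inhibition above about 79%, with every replicate also reaching it, limit read from the data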
* = called active by the depositor; i = inactive; x = no result shown; [ ] = dose if it differs, or a comment.

SMILES	PglD DTNB	NSD2 HMT inh	Casp6 inh	CFTR F508del cor	HIV Env fusion	ALR H2O2 inh
CCCNC(=O)N1[C@H](C#N)[C@H](c2ccc(C#Cc3ccc(F)cc3)cc2)[C@H]1CO	-1	x	0	3	25[16.7 µM]	x
COc1ccc(NC(=O)N(C)C[C@@H]2OCCCC[C@@H](C)Oc3ccc(NC(=O)Nc4ccccc4)cc3C(=O)N([C@H](C)CO)C[C@@H]2C)cc1	-1	x	1	0	1[16.7 µM]	x
Cc1noc(C)c1S(=O)(=O)Nc1ccc2c(c1)CC(=O)N([C@H](C)CO)C[C@@H](C)[C@@H](CN(C)Cc1ccc(C(=O)Nc3ccccc3N)cc1)O2	x	x	-1	2	x	x
COc1ccc(OC)c(NC(=O)CSc2nnc(CNc3ccc(F)cc3)o2)c1	-7	-1	x	x	1	91*
C/C(=N\NC(=S)Nc1c(C)cccc1C)c1ccc(O)cc1	-1	-1	2	-3	-6	87*
CCOC(=O)c1sc(NC(=O)Nc2ccc(Cl)cc2)cc1C	-7	10	x	x	74*	-1
C=C(CCC(=O)c1ccccc1)C(=O)c1ccccc1	x	4	61*	x	-3	97*
Cc1noc(C)c1S(=O)(=O)N(C)C[C@H]1Oc2ccc(NC(=O)Cn3cnnn3)cc2CC(=O)N([C@H](C)CO)C[C@H]1C	1	x	0	0	-8[16.7 µM]	x
N#Cc1c(F)cccc1N1CCC(C#N)CC1	x	5	-3	0	64*	-6
CCC(=O)N(C)C[C@H]1Oc2ncc(C#Cc3ccccc3)cc2C(=O)N([C@H](C)CO)C[C@@H]1C	-1	x	3	0	10[16.7 µM]	x
CCOC(=O)c1sc(SCC(=O)Nc2ccc(N(C)C)cc2)nc1N	-5	4	x	x	-8	40
Cc1ccc(C)c(S(=O)(=O)Nc2ccc(O)c3ccccc23)c1	2	6	20	-4	9	85*
COc1ccccc1-c1nc(-c2ccccn2)no1	-1	x	3	0	26	-8
O=C(CSC1=NCCN1)NC(c1ccccc1)c1ccccc1	x	6	2	7	-2	99*
Cc1ccc(S(=O)(=O)Nc2ccc3c(c2)C(=O)N([C@H](C)CO)C[C@H](C)[C@H](CN(C)C(=O)c2ccncc2)OCCCC[C@H](C)O3)cc1	-4	x	x	-2	-6[16.7 µM]	x
O=S(=O)(Nc1ccc(N2CCOCC2)cc1)c1cccs1	1	10	0	x	x	98*
O=C(CCC(=O)N1CCN(S(=O)(=O)c2ccc3ccccc3c2)CC1)Nc1cc(Cl)cc(Cl)c1	x	-1	-1	2	85*	0
C[C@H]1CN([C@@H](C)CO)C(=O)Cc2cc(N(C)C)ccc2O[C@H]1CN(C)Cc1ccc(Cl)c(Cl)c1	x	x	x	-1	58*[16.7 µM]	x
COc1ccc(N2CCN(C(CNC(=O)c3ccco3)c3ccco3)CC2)cc1 (stereo unspecified)	-2	6	0	0	x	91*
COc1ccc(NC(=O)CSc2nc3c([nH]c4ccccc43)c(=O)n2C)c(OC)c1	-5	-1	-3	3	-41	-1
Nc1ccc(CCc2ccc(N)cc2)cc1	6	0	0	0	2	85*
CCN=c1scc(C)n1/N=C/c1cc(Br)c(O)c(Br)c1	x	25	15	-1	3	70
CCC(=O)N1CC2(C1)[C@H](c1ccc(-c3ccc(F)cc3)cc1)[C@@H](CO)N2S(C)(=O)=O	x	x	0	-1	x	x
COc1ccc2c3c([nH]c2c1)[C@@H](CO)N(C(=O)c1ccncc1)CC31CN(C(=O)C2CCC2)C1	x	x	1	-1	x	x
COc1cc(/C=C2\SC(=S)N(NC(=O)c3cccc(O)c3)C2=O)ccc1O	-7	28	9	0	-2	95*
SMILES	PglD DTNB	NSD2 HMT inh	Casp6 inh	CFTR F508del cor	HIV Env fusion	ALR H2O2 inh
CC(C)CC#Cc1ccc2c(c1)O[C@@H](CN(C)S(=O)(=O)c1ccc(F)cc1)[C@@H](C)CN([C@H](C)CO)S2(=O)=O	1	x	-3	-1	62*[16.7 µM]	x
COCC(=O)N1C[C@H](C)[C@@H](OC)CN(C)C(=O)c2ccc(NC(=O)c3ccc(OC)cc3)cc2OC[C@H]1C	-1	x	x	-3	-8[16.7 µM]	x
COc1ccc(CCNC(=O)CS(=O)Cc2nc(-c3ccccc3F)oc2C)cc1OC (stereo unspecified)	x	-2	-2	-2	4	99*
Cn1ccnc1SC(=O)N1c2ccccc2Sc2ccccc21	0	10	x	x	x	99*
COC(=O)c1ccccc1-c1c2ccc(=N)cc-2oc2cc(N)ccc12	-4	-3	i	62*	53	x
COC(=O)C[C@@H]1CC[C@@H]2[C@H](COc3ccc(NC(=O)Nc4ccc(C)cc4)cc3C(=O)N2C)O1	-1	x	4	-2	-27[16.7 µM]	x
COc1ccc(-c2nc(CS(=O)CC(=O)NCc3ccco3)c(C)o2)cc1OC (stereo unspecified)	5	x	1	7	73*	98*

Source: PubChem BioAssay
